Inconclusive results are not listed. Calls of active or inactive are those of the source. How the source made its calls: active means hit-call score of the fitted dose curve at least 0.9, where 1 is the maximum; inconclusive means response in the unintended direction; inactive means score below 0.9.

The target in the assay is human Interleukin-1 Receptor-Associated Kinase 4 (IRAK4), IRAK4 (gene 51135) (UniProt Q9NWZ3). Nature of the assay: NVS_ENZ_hIRAK4: NovaScreen (NVS) Enzymatic Assay for human Interleukin-1 Receptor-Associated Kinase 4 (IRAK4). As to the method: NVS_ENZ_hIRAK4 is a biochemical, single-readout assay that uses extracted gene-proteins in a cell-free assay. Measurements were taken 1 hour after chemical dosing in a 384-well plate.NVS_ENZ_hIRAK4 is one of one assay component(s) measured or calculated from the NVS_ENZ_hIRAK4 assay. It is designed to make measurements of enzyme activity, a form of enzyme reporter, as detected with fluorescence intensity signals by Fluorescence and electrophoretic mobility shift technology.Data from the assay component NVS_ENZ_hIRAK4 was analyzed into 1 assay endpoint. This assay endpoint, NVS_ENZ_hIRAK4, was analyzed in the positive analysis fitting direction relative to DMSO as the negative control and baseline of activity. Using a type of enzyme reporter, loss-of-signal activity can be used to understand changes in the enzymatic activity as they relate to the gene IRAK4. Furthermore, this assay endpoint can be referred to as a primary readout, because this assay has produced […] where this one serves a enzymatic activity function. To generalize the intended target to other relatable targets, this assay endpoint is annotated to the kinase intended target family, where the subfamily is […].
human Interleukin-1 Receptor-Associated Kinase 4 (IRAK4), IRAK4 (gene 51135), sequence (Q9NWZ3 whole entry, looked up): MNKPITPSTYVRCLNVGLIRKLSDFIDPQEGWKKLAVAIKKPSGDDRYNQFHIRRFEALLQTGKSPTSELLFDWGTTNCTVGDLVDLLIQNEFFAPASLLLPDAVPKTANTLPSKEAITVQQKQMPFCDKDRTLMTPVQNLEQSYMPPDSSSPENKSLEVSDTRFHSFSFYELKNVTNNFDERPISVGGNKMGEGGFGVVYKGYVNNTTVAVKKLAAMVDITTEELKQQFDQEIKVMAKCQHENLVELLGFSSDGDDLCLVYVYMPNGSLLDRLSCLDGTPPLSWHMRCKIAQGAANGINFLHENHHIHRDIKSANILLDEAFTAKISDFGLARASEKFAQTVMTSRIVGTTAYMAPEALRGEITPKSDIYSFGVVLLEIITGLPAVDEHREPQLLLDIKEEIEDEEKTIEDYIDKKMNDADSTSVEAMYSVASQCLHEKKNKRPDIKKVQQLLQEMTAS
Binding assays used specific radioligands (tritiated, iodinated) with non-radioactive competitive displacement ligands in agonist or antagonist protocols (as indicated) and various reference compounds and inhibitors to titrate specific binding to receptors and transporters. Most enzyme assays (CYPs, kinases, phosphatases, proteases, HDACs) used recombinant protein and specific substrates (fluorescence mostly, some colorimetric and radioactive) and inhibitors, followed by a biochemical separation of substrate and product. All assays for the biochemical HTS were initially run in duplicate at a single concentration (10 uM for CYP450 assays and 25 uM for all others). Assay-chemical combinations meeting a pre-defined threshold (e.g., 30% inhibition and other criteria defined below) were then run in singleton concentration-response format with maximum concentration of 20 uM for CYPs and 50 uM for all others. Each assay was run with positive and negative controls, and concurrent controls on every plate. The follow-up (secondary) screen tested active chemical-pairs in concentration series, as well as a few additional assays not tested in the primary screen, some selected negative inactives, and several cases re-run in the concentration series for confirmatory purposes.
Take `COP(=S)(OC)Oc1ccc([N+](=O)[O-])cc1`: the result was inactive. Consider `CCCCNC(=O)OCC#CI`, for which the result was inactive.

Turning to `CNC(=S)S`, the call was inactive.

On to `Cc1ccc(N=CN(C)C=Nc2ccc(C)cc2C)c(C)c1`, for which the compound was classed as inactive. For `CCOC(=O)C(Cl)Cc1cc(-n2nc(C)n(C(F)F)c2=O)c(F)cc1Cl` (stereo not given), the outcome was inactive.
